Source: PubChem BioAssay (NCATS)
Values joined by “and” are separate entries in the source; they are usually repeats but may differ in a detail not shown here. Equal values may be shown once. Results filed as inconclusive are left out. The source holds several records for some structures; these can differ, active in one and inactive in another. Active and inactive are the calls of the source. Unless noted, how the calls were made is not given here.

How the values were obtained:
[1] = qHTS profiling of the MIPE4 collection as inhibitors of Plasmodium falciparum (DD2) proliferation (AID 743345); conditions: P. falciparum Dd2 in erythrocytes, SYBR Green DNA, 72 h; at 28.5 µM (top of the series) unless noted
In short: (§1)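 Erythrocytes infected with P. falciparum (0.3% parasitemia, 2.5% hematocrit) incubated with compounds 72 h at 37 C, 5% CO2. Lysis with saponin/Triton buffer containing SYBR Green I, overnight at room temperature in the dark; DNA fluorescence (485/535 nm) normalised to 0.29 uM artemisinin and DMSO.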

[2] = qHTS profiling of the MIPE4 collection as inhibitors of Plasmodium falciparum (DD2) proliferation (Rep 2) (AID 743346); conditions: P. falciparum Dd2 in erythrocytes, SYBR Green DNA, 72 h; at 28.5 µM (top of the series) unless noted
In short: as §1

[3] = qHTS profiling of the MIPE4 collection as inhibitors of Plasmodium falciparum (HB3) proliferation (AID 743347);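 further: plate controls were DMSO vehicle wells for no effect and artemisinin wells for full effect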; conditions: P. falciparum HB3 in erythrocytes, SYBR Green DNA, 72 h; at 28.5 µM (top of the series) unless noted
In short: as §1

[4] = High-throughput drug toxicity screening in the BPDCN cell line Gen2.2 (AID 1224824); conditions: Gen2.2 BPDCN cells; at 45.8 µM (top of the series) unless noted;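 further: cells exposed to compounds for 48 h before reading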
In short: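 Gen2.2, 500 cells/well, phenol red-free RPMI/10% FBS/Pen-Strep; 48 h cpd, 37 °C/5% CO2; CTG lum, 15 min RT. Norm: DMSO = 100%, bortezomib 9.2 uM final = 0%.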

[5] = High-throughput drug toxicity screening in the BPDCN cell line Cal-1 (AID 1224825); conditions: Cal-1 BPDCN cell viability, qHTS; at 45.8 µM (top of the series) unless noted
In short: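 Exponentially growing Cal-1 cells, 500 per well in phenol red-free RPMI with 10% FBS, were exposed to compounds for 48 h at 37 °C, 5% CO2. Viability was read by CellTiter-Glo luminescence and normalised to DMSO (100%) and 9.2 uM bortezomib (0%).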

[6] = qHTS assay for measurement of the activity of small molecule inhibitors on Zika virus induced Caspase-3 activity in human iPSC derived neural progenitor cells (hNPCs) (AID 1224857; active means well fitted inhibition curve with a large enough effect; further: nearly all actives have a fitted effect of over 65% in size; further: potency means the concentration at half of the fitted maximal effect)
In short: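 Cells were plated at 350 per well and grown 16 to 20 hours. Compound pretreatment lasted one hour, after which ZIKV (2 FFU/cell) was added for 6 hours. Percent inhibition was normalized between uninfected and infected controls.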

[7] = qHTS Screen of the MIPE 4.0 Collection Against Ewings Sarcoma (RDES) (AID 1259252; active means well fitted inhibition curve with a large enough effect; further: nearly all actives have a fitted effect of over 35% in size; further: potency means the concentration at half of the fitted maximal effect)
In short: (§2)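 Here, cells in 5% FBS RPMI were exposed for two days (48 h) to compound dilutions added four hours after plating. ATP-based CellTiter-Glo luminescence measured viability, normalized to vehicle and no-cell blanks.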

[8] = qHTS Screen of the MIPE 4.0 Collection Against Ewings Sarcoma (TC71) (AID 1259253; active means well fitted inhibition curve with a large enough effect; further: nearly all actives have a fitted effect of over 40% in size; further: potency means the concentration at half of the fitted maximal effect)
In short: as §2

[9] = qHTS Screen of the MIPE 4.0 Collection Against Ewings Sarcoma (EW8) (AID 1259255; active means well fitted inhibition curve with a large enough effect; further: nearly all actives have a fitted effect of over 35% in size; further: potency means the concentration at half of the fitted maximal effect;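 on viability: 100% = DMSO-treated cells and 0% = medium-only wells without cells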)
In short: as §2

[10] = qHTS assay for measurement of the activity of small molecule inhibitors on Zika virus induced Caspase-3 activity in human astrocytoma cells (AID 1224859; active means well fitted inhibition curve with a large enough effect;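 further: plate controls were ZIKV-infected untreated cells for no effect and uninfected cells for full effect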)
In short: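 Percent inhibition of virus-induced caspase-3/7 signal is calculated against uninfected and ZIKV-infected control cells. Cells are SNB-19, infected at 2 FFU/cell for 6 h after 1 h compound exposure.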

Row | Structure (SMILES) | parasite growth remaining, % of DMSO control (lower = more inhibition) [1] [%] | parasite growth, % of control (lower = inhibition) [2] [%] | growth, % of control [3] [%] | cell viability, % of control (lower = more cytotoxic) [4] [%] | viability (% of control) [5] [%] | Potency [6] | Potency [7] | Potency [8] | Potency [9] | Potency [10]
1 | O=c1c(O)c(-c2ccc(O)cc2O)oc2cc(O)cc(O)c12 | 71 | 111 | 99.8 | 74.1 | 84.9 | inactive | inactive | inactive | – | –
2 | Cc1cc(Cl)ccc1OCCCC(=O)NO | 72.9 | – | 41.9 | 21.7 | 3.6 | inactive | 0.743 µM (active) | 9.35 µM (active) | – | –
3 | CS(=O)(=O)OCCCCOS(C)(=O)=O | 77.1 | 79.3 | 106 | 84.6 | 62.5 | inactive | inactive | – | – | –
4 | C[C@H](Cc1ccc(O)c(O)c1)[C@@H](C)Cc1ccc(O)c(O)c1 | 17.2 | – | 20.7 | 7.79 | 5.77 | inactive and 26.4 µM (active) | – | 13.2 µM (active) | 16.6 µM (active) | –
5 | CCOC(=O)C1=C(O)C(=O)N(Cc2ccccc2)C1 | 104 | – | 93.7 | 81.5 | 112 | inactive | inactive | inactive | inactive | –
6 | CN1CCC(=C2c3ccccc3CCc3sccc32)CC1 | 50.7 | 14.9 | 8.17 | 93.1 | 69 | inactive | – | – | – | inactive
7 | O=C1c2ccccc2-c2n[nH]c3cccc1c23 | 93 | 87 | 85.2 | 84.7 | 3.95 | inactive | – | – | – | –
8 | O=C(c1ccccc1)c1ccc2n1CCC2C(=O)O (stereo not drawn) | 107 | – | 104 | 14.8 | 15.1 | 18.7 µM (active) | 3.32 µM (active) | 4.18 µM (active) | – | –
9 | NC(=O)Cc1cccc(C(=O)c2ccccc2)c1N | 98.5 | – | 95.3 | 108 | 114 | inactive | – | – | inactive | –
10 | CN(c1nccc(=O)[nH]1)C1CCN(c2nc3ccccc3n2Cc2ccc(F)cc2)CC1 | 81.9 | 23.1 | 17.5 | 107 | 108 | inactive | 13.2 µM (active) | 18.7 µM (active) | – | –
11 | Cc1cc2c(s1)Nc1ccccc1N=C2N1CCN(C)CC1 | – | – | – | 199 | 115 | inactive | inactive | inactive | – | –
12 | CCCOc1ccc2nc(NC(=O)OC)[nH]c2c1 | 92 | 126 | 99.5 | 86.8 | 14.2 | inactive | – | 0.0093 µM (active) | – | –
13 | CCOc1cc(CC(=O)N[C@@H](CC(C)C)c2ccccc2N2CCCCC2)ccc1C(=O)O | 123 | – | 75.6 | 23.9 | 27.5 | inactive | inactive | inactive | inactive | –
14 | O=C(O)c1cccc(-c2noc(-c3ccccc3F)n2)c1 | 96.1 | 41.6 | 99.8 | 41.1 | 93.8 | inactive | – | – | – | inactive
